Among all 11,000 compounds or so, about 310 (2.8%) were called active. Cut-off read from the data, not from the text of the source: active = activity change below about -85%; inactive = the rest. The entries come from a sample that favours actives as a whole.
test system: intestinal alkaline phosphatase [Mus musculus]; test: mouse intestinal phosphatase enzyme activation – biochemical, luminescence, single concentration, confirmation (AID 434970); details: purified mouse IAP, CDP-Star luminescence, 30 min, at 10 µM; activation factor: measured here: IAP activation factor, stronger effect = higher value; activity change, negative = activation: stronger effect = lower value

Compound | activation factor | activity change, negative = activation
CC(C)N(C(=O)[C@H]1C[C@H](CC(=O)NCCCn2ccnc2)C(=O)N2CCc3c([nH]c4cc(CCC(=O)N(C)C)ccc34)[C@]12C)C(C)C | 0.995 | 0.5% (inactive)
Cc1cc(C)cc(NC(=O)NC2CCCCCCC2)c1 | 3.37 | -237% (active)
COc1ccc(NS(=O)(=O)c2ccc(OC)c(OC)c2)cc1OC | 0.945 | 5.5% (inactive)
O=C(Nc1ccccc1)Nc1nc(-c2ccc(F)c(F)c2)cs1 | 1.75 | -75.4% (inactive)
CC(O)c1nc2ccccc2n1Cc1nnc(-c2ccc(Cl)cc2)o1 (centres undefined) | 0.857 | 14.3% (inactive)
CC(NC(=S)NC1CCC(C(C)(C)C)CC1)c1ccccc1 (centres undefined) | 1.7 | -69.9% (inactive)
Cc1oc(-c2ccc3c(c2)OCCO3)cc1C(=O)NC(CCC(=O)O)C(=O)O (centres undefined) | 0.95 | 5.05% (inactive)
CCCCC1=CC2=C(c3ccco3)C(=O)C(C)(OC(=O)c3ccc(OC)cc3)C(=O)C2=CN1Cc1ccc2c(c1)OCO2 (centres undefined) | 0.503 | 49.7% (inactive)
CC[C@]12c3[nH]c4cc(CCC(=O)N(C)C)ccc4c3CCN1C(=O)[C@@H](CC(=O)NCCCN(C)C)C[C@@H]2C(=O)N1CCN(C(=O)C2CC2)CC1 | 1.05 | -4.6% (inactive)
CC(C)(C)c1ccc(OC(=O)c2cccnc2)cc1 | 1.01 | -0.6% (inactive)
Cc1cc(C)cc(NC(=O)Nc2cc(S(=O)(=O)N(C)C)ccc2C)c1 | 3.43 | -243% (active)
O=C(NCCc1ccncc1)Nc1ccc(Cl)cc1 | 1.09 | -8.6% (inactive)
CS(=O)(=O)Nc1ccccc1C(=O)c1ccccc1 | 1.04 | -3.7% (inactive)
C[C@@H]1CN([C@@H](C)CO)C(=O)c2cc(NC(=O)Nc3ccc4c(c3)OCO4)ccc2O[C@H]1CN(C)S(=O)(=O)c1ccc(F)cc1 | 1.65 | -64.8% (inactive)
OC[C@@H]1[C@@H](c2ccccc2)C(c2ccccc2)=NN1c1ccccc1 | 2.15 | -115% (active)
COc1ccc2[nH]c3c(N4CC(C)OC(C)C4)ncnc3c2c1 (centres undefined) | 1.17 | -17.4% (inactive)
Cc1onc(-c2ccccc2)c1C(=O)NCc1ccccn1 | 0.956 | 4.35% (inactive)
CC(=O)Nc1ccc(S(=O)(=O)Nc2cccc(NC(=O)C(C)(C)C)c2)cc1 | 1.12 | -11.8% (inactive)
FC(F)(F)c1cccc(NC(=S)NCc2ccccc2)c1 | 1.69 | -69.2% (inactive)
COc1ccc(Nc2nc(N)nc(CSc3nccc(C)n3)n2)cc1 | 1.04 | -3.9% (inactive)
CC(C)NC(=O)c1ccc(CNC(=O)OCC(F)(F)F)cc1 | 1.05 | -5.05% (inactive)
CCNC(=O)C1CCN(S(=O)(=O)c2ccc(F)cc2)CC1 | 0.998 | 0.15% (inactive)
S=C(NCCC(c1ccccc1)c1ccccc1)Nc1ccc(Cl)cc1 | 2.1 | -110% (active)
C[C@@H]1CN([C@@H](C)CO)C(=O)Cc2cc(NC(=O)Nc3cccc4ccccc34)ccc2O[C@@H]1CN(C)Cc1ccc(C(F)(F)F)cc1 | 1.75 | -75% (inactive)

Compound | activation factor | activity change, negative = activation
O=C(Nc1ccc(SC(F)F)cc1)c1cccc2nc3ccccc3nc12 | 0.946 | 5.4% (inactive)
CCn1c(NCc2ccccn2)nc2ccccc21 | 0.877 | 12.3% (inactive)
CC[C@]12c3[nH]c4cc(-c5ccco5)ccc4c3CCN1C(=O)[C@@H](CC(=O)NC(C)(C)C)C[C@@H]2C(=O)N1CCN(C(=O)C2CC2)CC1 | 0.984 | 1.6% (inactive)
FC(F)Sc1ccc(NC(=S)NC(c2ccccc2)c2ccccc2)cc1 | 3.77 | -277% (active)
CCCc1cc(=O)[nH]c(SCC(=O)N(C)CC(=O)Nc2ccccc2CC)n1 | 0.825 | 17.6% (inactive)
O=C(Nc1ccc(Cl)c(C(F)(F)F)c1)NC1CC2CCCC(C1)N2Cc1ccccc1 (centres undefined) | 7.69 | -669% (active)
COc1cccc(N=c2oc3ccc(OC)cc3cc2-c2nc3ccccc3[nH]2)c1 | 1.03 | -2.7% (inactive)
CCOc1ccccc1NC(=O)C1CCCN(C(=O)Nc2ccccc2)C1 (centres undefined) | 0.961 | 3.9% (inactive)
Cc1ccccc1NC(=O)CCN1CCN(Cc2ccccc2)CC1 | 1.13 | -13.2% (inactive)
Cc1cc(C)cc(NC(=O)Nc2ccccc2N2CCCCC2)c1 | 2.12 | -112% (active)
COc1ccc(CCNC(=O)c2ccc(Cl)cc2Cl)cc1 | 1.19 | -18.9% (inactive)
COc1ccc(N2C(=O)CCC(C(=O)NCc3cccnc3)C2c2ccc(OC)c(OC)c2)cc1 (centres undefined) | 0.977 | 2.3% (inactive)
COCCN(C(=O)C(F)(F)F)C(C(=O)NC1CCCCC1)c1ccco1 (centres undefined) | 0.978 | 2.15% (inactive)
C=CCNc1nc(Nc2ccc(OC)cc2)nc(OC)n1 | 0.992 | 0.8% (inactive)
COc1ccc(Cl)cc1NC(=S)NCCC(c1ccccc1)c1ccccc1 | 2.07 | -107% (active)
COc1ccc2[nH]c3c(c2c1)CCN1C(=O)C(CC(=O)NC/C=C(\C)CCC=C(C)C)C[C@H](C(=O)N(C(C)C)C(C)C)[C@@]31C (some centres undefined) | 2 | -100% (active)
COc1ccc(C2=NOC(Cn3nc(-c4ccccc4)cc3C(=O)NCc3ccccc3OC)C2)cc1 (centres undefined) | 1.68 | -67.7% (inactive)
CSc1nccc(-c2nn(-c3ccc(C)cc3)ccc2=O)n1 | 1 | -0.05% (inactive)
CCC1CCC(NC(=O)Nc2cccc(OC)c2)CC1 (centres undefined) | 2.37 | -137% (active)
CCn1c(SCC(=O)Nc2nccs2)nnc1-c1cc2cccc(OC)c2o1 | 0.881 | 11.9% (inactive)
CC(=O)c1ccc(NC(=O)CCn2c(=O)oc3ccccc32)cc1 | 1.03 | -3.25% (inactive)
Cc1oc(-c2ccccc2F)nc1CN1CCC(C(=O)NC2CCCc3ccccc32)CC1 (centres undefined) | 1.12 | -12.4% (inactive)
O=C(Nc1ccc(F)cc1)Nc1cccc(Br)c1 | 1.74 | -73.8% (inactive)
CC1CCCC(C(=O)O)N1C(=O)CCS (centres undefined) | 0.988 | 1.25% (inactive)

Compound | activation factor | activity change, negative = activation
COCCNC(=O)Cn1c(=O)n(Cc2ccco2)c(=O)c2ccccc21 | 1.06 | -6.35% (inactive)
CCN(CC)S(=O)(=O)c1cccc(NC(=O)Nc2cccc(C(F)(F)F)c2)c1 | 4.57 | -357% (active)
C#CCOCCOCCOCCNc1nc(N2CCN(C(=O)CCCCCCCCCCNC(=O)[C@H]([C@@H](C)CC)n3cc(CCCCCN)nn3)CC2)nc(N2CCN(C(=O)CCCCCCCCCCNC(=O)[C@@H]([C@H](C)CC)n3cc(CCCCCN)nn3)CC2)n1 | 6.79 | -579% (active)
CCOC(=O)CSc1nc(-c2ccc(OC)cc2)ns1 | 1 | 0.05% (inactive)
Cc1cc(C)cc(NC(=O)CCc2nc3ccccc3[nH]2)c1 | 1.04 | -3.9% (inactive)
CC(=O)c1c(C)[nH]c(C(=O)N2CCN(c3cc(Cl)ccc3C)CC2)c1C | 1.14 | -13.5% (inactive)
C[C@H](CO)N1C[C@H](C)[C@@H](CN(C)S(=O)(=O)c2ccccc2)Oc2ccc(NC(=O)NC3CCCCC3)cc2C1=O | 2.79 | -179% (active)
COc1ccc(C2=NOC(Cn3nc(-c4ccccc4)cc3C(=O)NCc3cccc(C(F)(F)F)c3)C2)cc1 (centres undefined) | 1.83 | -83.5% (inactive)
COc1ccc(Cl)cc1N1C(=O)[C@@H]2C(c3cccc(OC)c3OC)=NO[C@@H]2C1=O | 1 | 0.05% (inactive)
COc1ccc2[nH]c(=O)c(CN(C(C)=O)c3cccc(C)c3)cc2c1 | 0.991 | 0.9% (inactive)
COc1cc(/C=C(\C#N)c2nc3ccc(C)cc3[nH]2)c([N+](=O)[O-])cc1OC | 0.806 | 19.4% (inactive)
O=S(=O)(c1ccc2ccccc2c1)N1CCCOC1 | 1.17 | -16.5% (inactive)
COc1ccc2c(c1)[nH]c1c(=O)n(CCc3cnc[nH]3)cnc12 | 1.02 | -1.9% (inactive)
Cc1cc(OCC(=O)Nc2cccc(S(=O)(=O)N3CCCCC3)c2)ccc1Cl | 1.81 | -81.3% (inactive)
C[C@H](CO)N1C[C@H](C)[C@@H](CN(C)S(=O)(=O)c2cccs2)Oc2ccc(NC(=O)NC3CCCCC3)cc2C1=O | 2.6 | -160% (active)
O=C(NC1CCCCC1)N1CCN(c2ccccc2)CC1 | 0.931 | 6.95% (inactive)
CC(C)Cc1ccc(CN2CCC(n3nccc3NC(=O)C3CCCC3)CC2)cc1 | 1.98 | -98.2% (active)
CN1CCN(S(=O)(=O)c2ccc(SCCOc3ccccc3)nc2)CC1 | 0.96 | 4% (inactive)
CCN(CC)C(=O)[C@H]1C[C@H](CC(=O)NCCc2ccccn2)C(=O)N2CCc3c([nH]c4cc(-c5ccco5)ccc34)[C@]12C | 1.27 | -27% (inactive)
Cc1ccc(C)c(N2CCN(C(=O)CCc3nc(-c4ccc(Br)cc4)no3)CC2)c1 | 1.04 | -4.15% (inactive)
CCc1ccc(NC(=O)C2CC(=O)N(C(C)C)C2)cc1 (centres undefined) | 0.925 | 7.45% (inactive)
O=C(Nc1ccc(Cl)cc1F)c1cc(S(=O)(=O)N2CCCCC2)ccc1F | 1.11 | -11.5% (inactive)
CN(c1ccccc1C(=O)NCc1ccccn1)S(C)(=O)=O | 1.03 | -3.4% (inactive)
Cc1ccc(SCCCn2cnc3ccccc3c2=O)cc1 | 0.958 | 4.25% (inactive)

From PubChem BioAssay AID434970 (Sanford-Burnham Center for Chemical Genomics, 2010)
